High-throughput results (PubChem)
PLK1 PBD inh: PLK1 (human) polo-box domain binding inhibition; P53350; Plk1 PBD binding of FITC phosphopeptide, fluorescence polarization; 360,000 compounds, 2.8% hits; Potency, µM, for inactives: max response, negative = inhibition, hits mostly inhibitors; note: potency is the fitted concentration of half-maximal effect; series mostly up to about 57 µM; % is set by controls: 0 for no effect and ±100 for the full control effect; nearly all actives have a fitted effect of over 65% in size
HP1b binding inh: inhibitors of HP1-beta chromodomain binding to methylated histone tails. Potency, µM (top dose mostly 114 µM), for inactives: top-dose activity change, negative = inhibition, hits mostly inhibitors. 390,000 compounds, 0.56% hits. P83916. AlphaScreen HP1-beta / biotin-H3K9me3 peptide binding; note: potency is the fitted concentration of half-maximal effect; nearly all actives have a fitted effect of over 70% in size
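HP1-beta protein (50 nM final) preincubated 30 min at room temperature with biotinylated H3(1-18)K9me3 peptide (50 nM) in PBS pH 7.4, 0.01% Tween-20, then compound added for 30 min. AlphaScreen streptavidin donor/nickel chelate acceptor beads (10 ug/mL final), 30 min dark, luminescence read.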
BAZ2B block: blocks human BAZ2B | AlphaScreen BAZ2B-H3K14Ac peptide displacement | 360,000 compounds, 4.4% hits | AID 504333 | Potency, µM (titrated, usually from 114 µM), inactives show at the top dose activity change, negative = inhibition, usual class: inhibitors; note: potency is the fitted concentration of half-maximal effect; % is set by controls: 0 for no effect and ±100 for the full control effect; nearly all actives have a fitted effect of over 60% in size
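Compounds, titrated to a top concentration of 110 uM, were incubated 30 min at room temperature with preformed BAZ2B/acetyl-K14 H3 peptide complex (50 nM each). Proximity signal was measured by AlphaScreen after 20 min with beads.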
JMJD2A Tudor: blocks the human JMJD2A Tudor domain | O75164 | Potency, µM (highest dose often 114 µM), for the others: top-dose activity change, negative = inhibition, actives largely listed as inhibitors | AlphaScreen JMJD2A-Tudor / H3K4me3 peptide binding | 390,000 compounds, 4.4% hits | AID 504339; note: potency is the fitted concentration of half-maximal effect; % is set by controls: 0 for no effect and ±100 for the full control effect; nearly all actives have a fitted effect of over 50% in size
PI5P4K alpha inh: inhibitors of human PI5P4K alpha | P48426 | PI5P4Kalpha enzyme, ADP-Glo luminescence, 60 min; stronger effect = lower value | max response, % | 330,000 compounds, 1.2% hits; active = max response of -50% or lower; inconclusive = between -30% and -50%; inactive = -30% or higher; note: value at the top dose of about 77 µM; % is set by controls: 0 for no effect and ±100 for the full control effect
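Luminescence from ADP-Glo served as readout of PI5P4Kalpha activity in a qHTS format. Reaction: enzyme, substrate, compound, ATP at 5 microM final, 60 min at RT.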
G9a inh: blocks human histone lysine methyltransferase G9a; G9a H3K9 monomethylation, AlphaScreen, 2 h; Potency, µM (highest dose often 102 µM), inactives show at the highest dose activity, negative = inhibition, most hits filed as inhibitors; 350,000 compounds, 8.8% hits; Q96KQ7; note: potency is the fitted concentration of half-maximal effect; % is set by controls: 0 for no effect and ±100 for the full control effect; nearly all actives have a fitted effect of over 75% in size
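G9a (20 nM) was preincubated 15 min with compound, then reacted 2 h at room temperature with 500 nM biotin-H3K9 peptide and 20 µM SAM. Monomethyl-H3K9 detected by AlphaScreen using anti-H3K9me1 antibody.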
Numbers without * were called inactive; ! = repeats disagree; [ ] = remark or other dose. Only some compounds are listed: those with a hit (about 12% of all), similar ones and a draw of the others. Unless noted, calls come from the whole dose curve; as a rule, active = well fitted curve in the direction sought with a large enough effect; inconclusive = small, poorly fitted or top-dose-only effect, or another doubt; inactive = no such curve, though single readings can be large; an effect the other way counts as inactive or inconclusive.

What do the screens show for `O=C(c1cc(C(F)(F)F)cc(C(F)(F)F)c1)N1CCC2(CCCN(Cc3nccs3)C2)CC1`?
G9a inh: -0.6%[12.7 µM]

What do the screens show for `N=c1c2c3c(sc2nc2n1CCCCC2)CCCCC3`?
PLK1 PBD inh: -22.7%; HP1b binding inh: 23.5%; BAZ2B block: 7.5%; JMJD2A Tudor: 9.5%; PI5P4K alpha inh: -3.3; G9a inh: 50.1µM*

What do the screens show for `CCn1c(SC(C)C)nnc1C1CCN(S(=O)(=O)c2ccc(OC)cc2)CC1`?
PLK1 PBD inh: -1.8%; HP1b binding inh: 54.5%; BAZ2B block: -5.8%; JMJD2A Tudor: 44.7µM*; PI5P4K alpha inh: -3.9; G9a inh: inconclusive

What do the screens show for `CN=c1scc(-c2ccccc2F)n1/N=C(\C)c1cccnc1`?
PLK1 PBD inh: -7.2%; HP1b binding inh: inconclusive; BAZ2B block: 35.5µM*; JMJD2A Tudor: 15.8µM*; PI5P4K alpha inh: -1.6; G9a inh: 15.8µM*

What do the screens show for `Cc1cc(=O)n2c(C(=O)Nc3ccc(F)c(Cl)c3)c(C(=O)Nc3cccc(C)c3C)sc2n1`?
HP1b binding inh: -11.7%; BAZ2B block: -1.3%; JMJD2A Tudor: -22.2%; G9a inh: 11.2µM*

How did O=C(CSc1nnc(-c2ccc(F)cc2)o1)N1CCCc2ccccc21 do in these assays?
HP1b binding inh: 5.4%; BAZ2B block: -7.5%; JMJD2A Tudor: -4.8%; G9a inh: 10µM*

How did COc1cc(C(F)(F)F)c(C(=O)NCc2cccc(Cl)c2)cn1 do in these assays?
PLK1 PBD inh: 1.5%; HP1b binding inh: 46.5%; BAZ2B block: 4.2%; JMJD2A Tudor: 10.3%; PI5P4K alpha inh: 1.2; G9a inh: 79.4µM*

What do the screens show for `C/C=C\C=C\C(=O)N1CC2(CC(c3cccc(NC(=O)COc4ccc(Cl)cc4)c3)=NO2)C[C@H]1C(N)=O` (stereo partly drawn)?
PLK1 PBD inh: -11.3%; HP1b binding inh: -8.1%; BAZ2B block: -16.4%; JMJD2A Tudor: inconclusive; PI5P4K alpha inh: -81.3*; G9a inh: inconclusive

How did COc1cccc(NC(=O)CNC(=O)Cn2c(C)cc3ccccc3c2=O)c1 do in these assays?
HP1b binding inh: 34.3%; BAZ2B block: 0.1%; JMJD2A Tudor: -1.7%; G9a inh: 6.5%[59 µM]

Results for COCc1nnc(NC(=O)c2ccc(NC(=O)C(C)C)cc2)s1 ?
PLK1 PBD inh: -0.7%; HP1b binding inh: 33.4%; BAZ2B block: 6.7%; JMJD2A Tudor: -4.0%; PI5P4K alpha inh: -1.1; G9a inh: 11.0%[59 µM]

Results for CCOc1cc(C(=O)Nc2ccc(S(=O)(=O)Nc3nnc(CC)s3)cc2)cc(OCC)c1OCC ?
PLK1 PBD inh: -13.1%; HP1b binding inh: 43.7%; BAZ2B block: -1.3%; JMJD2A Tudor: 25.1µM*; PI5P4K alpha inh: -3.6; G9a inh: inconclusive

How did Cc1ccc(NC(=O)c2sc(-n3nc(C)c(Cc4ccc5c(c4)OCO5)c3C)nc2C)cc1Cl do in these assays?
BAZ2B block: -2.2%; JMJD2A Tudor: 4.0%; G9a inh: -1.1%[59 µM]

What do the screens show for `CC(=O)Nc1ccc(Sc2ncnc3scc(-c4ccccc4)c23)cc1`?
PLK1 PBD inh: 6.7µM*; HP1b binding inh: 12.2%; BAZ2B block: inconclusive; JMJD2A Tudor: -25.2%[57.1 µM]; PI5P4K alpha inh: 5.4; G9a inh: inconclusive

What do the screens show for `O=c1oc2ccc(Cl)cc2nc1/C=C(\O)c1cccs1`?
PLK1 PBD inh: 53.3%; HP1b binding inh: -0.9%; BAZ2B block: 50.1µM*; JMJD2A Tudor: inconclusive; PI5P4K alpha inh: -5.2; G9a inh: 3.16µM*

How did CCOC(=O)c1cccc(Nc2c3c(nc4ccccc24)CCC3)c1 do in these assays?
HP1b binding inh: 25.8%; JMJD2A Tudor: -25.3%; G9a inh: -38.5%[59 µM]

What do the screens show for `Cn1c(NCCN2CCCC2)nc2cc(-c3cccc(C(F)(F)F)c3)sc2c1=O`?
PLK1 PBD inh: -4.2%; PI5P4K alpha inh: 23.3
